Source: PubChem BioAssay
mHTT-CaM PPI inh: inhibitors of human mutant huntingtin-calmodulin interaction. P42858. AlphaScreen His-mHTT/GST-CaM binding, luminescence. inhibition, % at 15 µM. hit rate 3.6% among 190,000;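 note: 0% = both proteins with DMSO and 100% = one protein alone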
Pf apPOL inh: Pf-apPOL DNA polymerase inhibition | Recombinant Pf-apPOL, molecular beacon fluorescence, 1.5 h | hit rate 0.25% among 210,000 | inhibition, % at 10 µM | AID 1794808
Starred values were filed as active, the others as inactive; i = inactive; nt = not tested or not shown; + = active, no number; ! = not active in a repeat. A selection: hits, their analogues and other compounds. The true share with any hit is near 3.6%. Cut-off read from the data, not from the text of the source: active = inhibition above about 50%; inactive = the rest.

SMILES	mHTT-CaM PPI inh	Pf apPOL inh
COCCNC(=O)C1(C)CCC(=O)N1c1ccc(OC)cc1 (stereo not drawn)	-5	3
Cc1ccc(OCC(=O)N2CCN(c3nc(CN4CCCCC4)cs3)CC2)cc1	38	1
COc1c(C(=O)Nc2ccc(N3CCOCC3)cc2)sc2ccc(Cl)cc12	0	1
Cc1ccc(CNC(=O)c2cn(-c3cccc(F)c3)nn2)cc1	-7	-2
Cc1ccccc1Cc1c(C)nc2c(C(=O)NC(C)C)cnn2c1C	71*	-13
CN1CCN(C(=O)C2CCc3sc(C(=O)N4CCCCC4)cc3C2)CC1 (stereo not drawn)	8	-1
COc1ccc(C2C=C(Nc3ccc(F)cc3)C(=O)N2c2ccc(F)cc2)cc1OC (stereo not drawn)	0	-2
CC12COc3ccc(Br)cc3C1c1sc(=O)[nH]c1SC2 (stereo not drawn)	9	10
Cc1ccc(-c2ccc(CN3C(C(C)C)C(=O)N(Cc4cn(CCC5OCCO5)nn4)CCS3(=O)=O)cc2)c(C)c1 (stereo not drawn)	74*	-3
COc1cccc(C(=O)N2CCc3c(nc4cc(-c5ccccc5)[nH]n4c3=O)C2)c1OC	66*	5
CC(=O)Nc1cccc(N2CC(C(=O)NCc3ccc(Br)cc3)CC2=O)c1 (stereo not drawn)	6	-4
O=C(NCc1ccc(F)cc1)N1CC2CCCN2c2ccccc21 (stereo not drawn)	77*	-4
COc1cc(/C=C2\C(=O)ON=C2C)ccc1OCc1cccc(F)c1	100*	8
O=[N+]([O-])/C=C/c1ccc(-c2ccc(Br)cc2)o1	51*	-3
CC1Oc2ccccc2OC1C(=O)O (stereo not drawn)	0	6
COc1ccccc1N1CCN(Cc2ccc(Br)o2)CC1	0	85*
CC1(C)CC(=O)C2=C(C1)N(c1ccc(Br)cc1F)C(N)=C(C#N)C2c1ccsc1 (stereo not drawn)	21	0
COc1ccc(C(C[N+](=O)[O-])c2c(C)[nH]c3ccccc23)cc1OC (stereo not drawn)	50	-7
CCCCC(C(=O)O)n1c(O)c(C=C2C=Nc3ccccc32)sc1=S (stereo not drawn)	100*	25
O=C(COc1ccccc1)Nc1ccccc1C(=O)N1CCCCC1	-2	7
COc1ccc(N=C2NC(=O)/C(=C\c3ccco3)S2)cc1	43	-21
O=C1C2C3C=CC(CC3)C2C(=O)N1c1ccc(Cl)cc1[N+](=O)[O-] (stereo not drawn)	2	-4
O=S(=O)(N=C(NS(=O)(=O)c1ccc(Cl)cc1)c1ccccc1)c1ccccc1	-1	2
O=C(NCc1ccc(F)cc1)N1CCCC1c1nc(-c2ccc(F)cc2F)no1 (stereo not drawn)	5	1
Cc1ccccc1NC(=O)N1CCC2(CC1)Nc1ccccc1-n1cccc12	33	-2
SMILES	mHTT-CaM PPI inh	Pf apPOL inh
Cc1cc(Cl)ccc1NC(=O)C1CCN(c2ccncc2)CC1	-6	-1
COc1ccc(-n2nc3c(c2NC(=O)c2ccccc2)CSC3)cc1	31	-1
COc1ccc(C2C=C(c3cccc(Br)c3)Nc3ncnn32)cc1 (stereo not drawn)	59*	-10
O[C@H]1C[C@H](c2ccccc2)N(CC2CCCCC2)C[C@@H]1n1cc(C2CC2)nn1	93*	-2
Cc1cc(N2CCCC2)c([N+](=O)[O-])cc1[N+](=O)[O-]	nt	-3
COc1ccccc1NC(=O)c1c(NC(=O)c2ccccc2Cl)sc2c1CCCC2	-7	-3
N#C/C(=C\c1ccc(O)cc1)c1ccc([N+](=O)[O-])cc1	33	-4
CCCN1C(=O)Cc2cc(C(=O)N3CCN(c4ccc(C)cc4)CC3)ccc21	38	-5
COc1ccc(C2C(=O)N(C3CCC(C)CC3)CC(=O)N2Cc2ccccc2Cl)cc1OC (stereo not drawn)	15	-8
CSC(Nc1cc(Cl)ccc1Cl)=C(C#N)C(=O)c1ccco1	nt	-5
Cn1nc(C(=O)NCc2ccc(F)cc2)c2c1CCN(C(=O)C1CC1)C2	29	-8
O=C(Nc1ncn[nH]1)c1ccccc1O	99*!	-11
Cc1nc2cc(NC(=O)Cc3csc(NC(=O)c4ccc(=O)[nH]c4)n3)ccc2s1	59*	9
COc1ccccc1CNC(=O)C1(C)Cc2ccccc2C(=O)N1C(C)C (stereo not drawn)	3	-5
O=C(Nc1cccc(Cl)c1)c1ccc(F)c(S(=O)(=O)NCc2cccs2)c1	8	-6
COc1ccc(Cl)cc1Nc1ncnc2sc3c(c12)CCC(C)C3 (stereo not drawn)	-6	1
COc1ccc(-c2ccc(CN3C(CC(C)C)C(=O)N(Cc4cn(Cc5ccco5)nn4)CCS3(=O)=O)cc2)cc1 (stereo not drawn)	32	-2
COc1ccc(-c2coc3c(C)c4oc(=O)c5c(c4cc23)CCC5)cc1	2	-4
COc1ccc(-c2nc3cccnc3n2C2CCN(C(=O)c3cc(F)cc(F)c3)C2)cc1 (stereo not drawn)	53*	0
O=C(Cc1nc(-c2ccccc2)n[nH]1)Nc1ccccc1	-2	-5
COC(=O)c1ccc(NC(=O)CSc2nc(=O)[nH]c3c2CCC3)cc1	3	2
